# HUVEC tox IL1B = cytotoxicity in IL-1B stimulated HUVEC, primary screen, cytotoxicity control for IL-1B NFkB translocation project, imaging, Hoechst nuclear count, IL-1B stimulus | 0.41% of 94,000 active | cell count reduction, % at 2 µM | HUVEC cell count loss | AID 845, 2007;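 active = cell count reduction more than 3 SD above the screen-wide mean, cut at about 70% in these data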;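 also: normalized per plate to untreated control cells as the no-loss baseline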
# NFkB transloc inh = inhibitors of IL-1B driven NFkB p65 nuclear import, primary screen, imaging, HUVEC, IL-1B stimulus, high-content imaging; HUVEC IL-1B NFkB p65 nuclear translocation imaging; inhibition, % at 2 µM; 0.43% of 94,000 active; AID 796, 2007;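 active = inhibition above about 30% together with a positive call from visual inspection of the well image, limit read from the data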;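 also: nuclear over cytoplasmic p65 intensity ratio measured by imaging; 0% = IL-1B stimulated DMSO wells and 100% = unstimulated DMSO wells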
# Cav32 inh = Cav3.2 calcium influx blockers – cell-based, Fluo-4 calcium fluorescence, FDSS, MLSMR library, primary screen; Voltage-dependent T-type calcium channel subunit alpha-1H (Homo sapiens), O95180; Cav3.2-expressing cells; active compounds read low; B-score at 10 µM; 4% of 100,000 active; AID 449739, 2010;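 active = single-dose well whose peak fluorescence ratio is a statistical outlier from its plate by either plate-standardised score or position-corrected B-score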
# Target sequence (O95180 whole entry, looked up): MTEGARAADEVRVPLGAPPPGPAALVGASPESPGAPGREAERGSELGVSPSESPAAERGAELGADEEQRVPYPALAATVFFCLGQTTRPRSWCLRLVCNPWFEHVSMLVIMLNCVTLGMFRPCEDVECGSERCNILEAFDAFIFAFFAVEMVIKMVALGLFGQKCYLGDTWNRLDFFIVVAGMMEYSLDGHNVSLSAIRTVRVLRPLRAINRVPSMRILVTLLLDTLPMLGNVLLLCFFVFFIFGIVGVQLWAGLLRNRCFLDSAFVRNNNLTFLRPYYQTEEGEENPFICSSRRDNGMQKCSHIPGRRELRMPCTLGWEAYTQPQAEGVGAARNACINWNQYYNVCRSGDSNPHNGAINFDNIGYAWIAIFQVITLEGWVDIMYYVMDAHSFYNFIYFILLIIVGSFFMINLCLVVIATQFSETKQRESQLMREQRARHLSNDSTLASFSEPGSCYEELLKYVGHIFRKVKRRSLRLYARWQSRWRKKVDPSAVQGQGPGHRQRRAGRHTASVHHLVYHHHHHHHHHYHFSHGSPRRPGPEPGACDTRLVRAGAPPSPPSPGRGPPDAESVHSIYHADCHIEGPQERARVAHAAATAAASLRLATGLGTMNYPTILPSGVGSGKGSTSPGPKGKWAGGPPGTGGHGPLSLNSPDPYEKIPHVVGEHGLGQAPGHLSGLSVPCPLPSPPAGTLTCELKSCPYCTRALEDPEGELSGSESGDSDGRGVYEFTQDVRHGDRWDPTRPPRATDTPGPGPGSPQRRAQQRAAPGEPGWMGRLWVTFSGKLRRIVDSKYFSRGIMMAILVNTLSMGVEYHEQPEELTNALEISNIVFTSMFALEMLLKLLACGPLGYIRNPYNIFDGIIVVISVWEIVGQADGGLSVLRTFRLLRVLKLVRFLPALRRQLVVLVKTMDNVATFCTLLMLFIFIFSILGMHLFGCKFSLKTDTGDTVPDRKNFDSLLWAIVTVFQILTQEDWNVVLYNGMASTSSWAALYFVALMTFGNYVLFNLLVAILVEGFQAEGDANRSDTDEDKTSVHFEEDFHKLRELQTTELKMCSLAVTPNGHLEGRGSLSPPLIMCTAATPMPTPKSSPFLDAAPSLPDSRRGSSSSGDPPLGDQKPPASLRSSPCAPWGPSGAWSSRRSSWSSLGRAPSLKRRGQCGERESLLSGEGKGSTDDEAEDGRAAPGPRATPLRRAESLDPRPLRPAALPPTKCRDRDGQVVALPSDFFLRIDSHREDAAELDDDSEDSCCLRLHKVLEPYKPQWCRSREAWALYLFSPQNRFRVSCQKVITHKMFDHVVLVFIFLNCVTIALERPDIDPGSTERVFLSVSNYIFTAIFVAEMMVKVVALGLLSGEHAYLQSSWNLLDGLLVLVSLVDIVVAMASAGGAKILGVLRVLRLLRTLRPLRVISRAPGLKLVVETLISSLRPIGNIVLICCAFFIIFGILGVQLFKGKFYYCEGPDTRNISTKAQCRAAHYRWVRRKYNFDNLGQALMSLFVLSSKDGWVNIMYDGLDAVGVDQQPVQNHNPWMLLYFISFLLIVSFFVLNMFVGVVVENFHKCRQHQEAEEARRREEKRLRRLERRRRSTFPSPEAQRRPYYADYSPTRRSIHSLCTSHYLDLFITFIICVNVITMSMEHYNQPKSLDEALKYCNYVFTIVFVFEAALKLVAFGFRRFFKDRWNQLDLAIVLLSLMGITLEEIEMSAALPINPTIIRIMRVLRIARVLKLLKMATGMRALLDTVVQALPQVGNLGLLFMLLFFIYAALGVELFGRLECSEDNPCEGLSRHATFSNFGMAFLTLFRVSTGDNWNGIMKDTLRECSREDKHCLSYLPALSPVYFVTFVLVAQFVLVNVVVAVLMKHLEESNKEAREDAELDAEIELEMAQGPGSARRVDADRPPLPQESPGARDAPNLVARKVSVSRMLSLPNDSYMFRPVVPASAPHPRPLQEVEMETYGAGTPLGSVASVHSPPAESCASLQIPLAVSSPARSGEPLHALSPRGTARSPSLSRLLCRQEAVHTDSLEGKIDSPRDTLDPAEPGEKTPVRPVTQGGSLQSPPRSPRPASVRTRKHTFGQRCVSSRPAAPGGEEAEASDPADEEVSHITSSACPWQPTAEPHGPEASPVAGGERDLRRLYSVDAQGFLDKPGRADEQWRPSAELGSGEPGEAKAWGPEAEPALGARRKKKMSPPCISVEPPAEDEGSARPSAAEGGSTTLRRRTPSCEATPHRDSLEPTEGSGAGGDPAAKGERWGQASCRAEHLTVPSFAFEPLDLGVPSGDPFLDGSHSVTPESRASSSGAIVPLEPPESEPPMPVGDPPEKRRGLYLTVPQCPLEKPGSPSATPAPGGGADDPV
# IL1B NFkB pot = enhancers of NFkB p65 translocation in HUVEC – imaging, IL-1B stimulus, high-content imaging, primary screen | HUVEC IL-1B NFkB p65 nuclear translocation imaging | activation, % at 2 µM | 0.3% of 94,000 active | AID 819, 2007;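 active = activation above 40%, about the mean plus 3 SD, also judged a hit on visual image review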;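 also: percent activation is computed from the nuclear over cytoplasmic p65 intensity ratio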
# Numbers without * were called inactive; ? = inconclusive; nt = no result given. The list is not random: actives were taken first. Their share in the collection is about 4.4%.
SMILES,HUVEC tox IL1B,NFkB transloc inh,Cav32 inh,IL1B NFkB pot
CC1(OC(=O)C2CCCC2)C(=O)C=C2C=C(c3ccsc3)N(C(CO)CO)C=C2C1=O (stereo not drawn),nt,nt,0.61,nt
Cc1csc2ncc(C(=O)NC(C)c3ccccc3)c(=O)n12 (stereo not drawn),0,-36,-0.31,36
COc1ccc(-c2cc(C(F)(F)F)nc(SCc3cccc(C(=O)O)c3)n2)cc1,4,5,-1.3,-5
CCc1cccc(OCCCCN(CC)CC)c1,nt,nt,0.5,nt
O=C(Cn1c(-c2cncs2)nc2ccccc21)NCc1ccccc1,90*,2,0.56,-2
CSc1cccc(NS(=O)(=O)c2ccc(F)cc2)c1,20,15,-7*,-15
Clc1ccc(Oc2nc(Oc3ccc(Cl)cc3)nc(N3CCOCC3)n2)cc1,7,-7,-3.7,7
Cc1ccc(-c2nn(-c3ccccc3)c3[nH]c(=O)c(CNCc4ccccc4)cc23)cc1,-7,-5,-3.6*,5
CCCCOC(=O)n1c(=O)oc2cc(S(=O)(=O)N3CCCCC3)ccc21,-14,-6,-4.8*,6
O=C1CC(C(=O)Nc2ccc(C(=O)N3CCOCC3)cc2)C2(CCCCC2)O1 (stereo not drawn),90*,1,0.89,-1
O=C(N/N=C/c1ccc(Sc2ccccn2)o1)c1cc2ccccc2cc1O,-56,-6,-5*,6
CCCc1nnc(N2C(=O)c3cccc4cccc(c34)C2=O)s1,16,7,0.37,-7
CN(C)CCN(Cc1ccccc1)c1ccnc(N(C)C)c1C#N,27,-53,nt,?
COc1ccc(N2C(C)=CS/C2=C(/C#N)c2nnc(N3CCOCC3)n2-c2ccccc2)cc1,-9,-46,1.3,46*
CCOc1cc(NC(=O)CC(C)C)c(OCC)cc1NC(=O)CCn1nnc2ccccc21,-38,-31,0.28,31
CCCCCCc1cc2cc(-c3nnc(-c4cc(OC)c(OC)c(OC)c4)o3)c(=O)oc2cc1O,-13,-26,-3.2,26
Cc1ccccc1-c1nc(CN2CCC(C(=O)NCCC3=CCCCC3)CC2)c(C)o1,0,2,-7.1*,-3
COc1ccc(Cc2nnn(CC(=O)O)n2)cc1,16,18,0.86,-18
Cc1ccc(-n2cnc3scc(-c4cccs4)c3c2=O)cc1,-19,-3,-1.1,3
CS(=O)(=O)c1ccc(CNC(=O)C2(C(F)(F)F)C/C(=C\Cc3ccccc3)CCCO2)cc1 (stereo not drawn),nt,nt,-2.1,nt
O=C(CSc1nnc(C2COc3ccccc3O2)o1)N1CCCc2ccccc21 (stereo not drawn),-25,-9,-10*,9
Cc1cc2cc(CN(Cc3ccc4c(c3)OCO4)C(=O)c3ccco3)c(=O)[nH]c2cc1C,-12,-22,-6.3*,22
Cc1oc2ccc(O)c(CN3CCOCC3)c2c1C(=O)c1ccc(Cl)cc1,-5,-5,-4.4*,5
COC(=O)C1=C(N)OC2=C(C(=O)CC(C)(C)C2)C1c1ccoc1 (stereo not drawn),18,-22,0.0041,22
Clc1ccc(-n2nnc(-c3ncc[nH]3)n2)cc1Cl,nt,nt,0.54,nt
SMILES,HUVEC tox IL1B,NFkB transloc inh,Cav32 inh,IL1B NFkB pot
COC(=O)Cc1c(O)ccn(Cc2cccc3ccccc23)c1=O,-18,11,-0.001,-11
COC(=O)C1=C(CN2CCCc3ccccc32)NC(=O)NC1c1ccc(F)cc1 (stereo not drawn),nt,nt,-3.9*,nt
CCOC(=O)Cn1nnnc1CN(Cc1ccc(OC)cc1)Cc1cc2cc(C)ccc2[nH]c1=O,-2,-8,-1.4,8
Cc1ccc(C)c(/C=N/NC(=S)NCCc2ccccc2)c1,-13,25,-0.29,-25
CC(C)=CCOc1ccc([C@@H]2COc3c(ccc4c3C=CC(C)(C)O4)C2)c(O)c1,nt,nt,0.33,nt
CCN(CC)S(=O)(=O)c1cc(NC(=O)C(=O)c2c(-c3ccccc3)cc3ccccn23)ccc1C,24,-11,-4.6*,11
CCCCc1ccc(N2C(=O)[C@@H]3C(CC(N)=O)NC4(C(=O)Nc5ccc(F)cc54)[C@@H]3C2=O)cc1 (stereo partly drawn),2,-2,0.2,2
CCOC(=O)CNC(c1ccccc1)c1cc(Br)ccc1NC(=O)OCC (stereo not drawn),0,-8,-5.9*,8
COc1cc(CCN2C(=O)c3cccc4cccc(c34)C2=O)c(S(=O)(=O)NCCCO)cc1OC,3,0,-0.14,0
CC(=O)C1=C(C)NC(C)=C(C(C)=O)C1c1ccc(-c2ccccc2Cl)o1,-2,-13,-5.6*,13
On1c2c(c3c4nonc4ccc31)CCCC2,3,-40,-5.8*,?
CCCCN(C)CCn1c(=S)[nH]c2ccc(N3CCOCC3)cc2c1=O,nt,nt,0.47,nt
CSc1cccc(NC(=O)CN(c2ccccc2)S(=O)(=O)N(C)C)c1,7,1,-2.9,-1
COc1ccc(OCC(=O)N2CCN(c3cccc(C(F)(F)F)c3)CC2)cc1,9,-1,-6.9*,1
COc1ccccc1N1CCN(C(=O)c2cc(-c3ccc(C)cc3)on2)CC1,-13,-2,-4.2*,2
CCC(C)[C@H](NC(=O)OC(C)(C)C)C(=O)N/N=C/C1=Cc2ccccc2OC1 (stereo partly drawn),12,5,-5.3*,-5
CCOc1ccc(-c2nnc3sc(COc4ccc(Cl)cc4)nn23)cc1,-68,-18,0.33,18
CCOC(=O)c1c(NC(=O)CSc2nnc3c(n2)[nH]c2ccccc23)sc2c1CCN(C)C2,-4,-4,0.82,4
C(=C\c1ccccc1)/CN1CCN(c2ncnc3c2oc2ccccc23)CC1,-28,-40,-2,40*
O=C(CSc1nnc(COc2ccc(Cl)cc2)o1)N1CCN(c2ccccc2)CC1,nt,nt,0.69,nt
Clc1ccc(Sc2cnc3ccccc3n2)cc1,14,17,-0.11,-17
Cc1[nH]nc2c1C(c1ccc(-c3ccccc3C#N)o1)C(C#N)=C(N)O2 (stereo not drawn),11,-20,-4.4*,20
CCOc1ccc(CC(=O)NCc2cn3c(C)csc3n2)cc1,11,-14,1.1,14
CS(=O)(=O)N(CC(=O)Nc1ccc(CC#N)cc1)c1ccc(C23CC4CC(CC(C4)C2)C3)cc1,-43,-20,-3.6,20
COc1ccc(CCNc2oc(COc3ccccc3F)nc2C#N)cc1,6,14,-5.9*,-14
O=C(CCSc1nnc2scc(-c3ccccc3)n12)Nc1nc(-c2ccccc2)ns1,3,13,-4.6*,-13
COc1cccc(NC(=O)c2cn(C)c(=O)c3cc(OC)c(OC)cc23)c1,8,-27,1.1,30
COC(=O)CSc1nc(SCc2ccccc2Cl)nc2c1CCCC2,-27,6,-5*,-6
